PubChem BioAssay
Several values for one entry are separate records, joined by “and”; a condition that tells them apart may be missing. Identical values can stand only once. Activity calls are given as the source filed them. No stated cut-off is given here; in the data, active means fold change permeability below about 0.7 or above about 1.3; inactive means in between.

Test: compounds altering in vitro BBB leakiness – cell-based, FITC-avidin fluorescence, HTS, primary screen (AID 1963498); further: test concentration not given here
Conditions: brain endothelial barrier, actives lie on both sides

Row | SMILES | fold change permeability
1 | O=P(O)(O)C(O)(Cc1cnc2ccccn12)P(=O)(O)O | 0.8 (inactive)
2 | CC[C@@]1(O)C(=O)OCc2c1cc1n(c2=O)Cc2cc3ccccc3nc2-1 | 1.4 (active)
3 | CC(C)NP(=O)(NC(C)C)OP(=O)(NC(C)C)NC(C)C | 1.1 (inactive)
4 | O=P1(N(CCCl)CCCl)NCCCO1 (stereo unspecified) | 1 (inactive)
5 | CP(=O)(O)C1=CCNCC1 | 1.4 (active)
6 | Clc1ccc(C(Cn2ccnc2)OCc2csc3c(Cl)cccc23)c(Cl)c1 (stereo unspecified) | 1.2 (inactive)
7 | NC(=O)CN1CCCC1=O | 1.2 (inactive)
8 | NNC(=O)c1ccc(O)cc1 | 0.8 (inactive)
9 | CCCN(CCC)[C@@H]1CCc2cccc(O)c2C1 | 1.2 (inactive)
10 | N=C(N)c1ccc(CS(=O)(=O)F)cc1 | 1.2 (inactive)
11 | COC(=O)C1=CCCN(C)C1 | 1.2 (inactive)
12 | COc1ccc2[nH]cc(CCN)c2c1 | 0.8 (inactive)
13 | C[N+](C)(C)CCOC(=O)CBr | 1 (inactive)
14 | O=C(O)Cc1cnc[nH]1 | 1 (inactive)
15 | CN(c1nc2ccccc2s1)C1CCN(C[C@H](O)COc2ccc(F)c(F)c2)CC1 | 1.6 (active)
16 | CN1C2C=C(c3sccc3Br)CC1CC2 (stereo unspecified) | 0.9 (inactive)
17 | CCCN(CCC)C1CCc2ccc(O)cc2C1 (stereo unspecified) | 1.1 (inactive)
18 | Cn1cnc(CCN)c1 | 0.9 (inactive)

Row | SMILES | fold change permeability
19 | CC(C)(C)NCC(O)c1ccccc1Cl (stereo unspecified) | 0.7 (active)
20 | C=CCN1CC[C@]23c4c5ccc(O)c4O[C@H]2C(=O)CC[C@@]3(O)[C@H]1C5 | 1 (inactive)
21 | CCc1c(C(=O)C(N)=O)c2c(OCC(=O)O)cccc2n1Cc1ccccc1 | 1.1 (inactive)
22 | COc1ccc2c(c1OC)C(=O)O[C@H]2[C@@H]1c2cc3c(cc2CCN1C)OCO3 | 1.2 (inactive)
23 | Cc1cccc(C)c1NC(=O)CN1CCCC1=O | 1 (inactive)
24 | O=C(CCCN1CCC2(CC1)C(=O)NCN2c1ccccc1)c1ccc(F)cc1 | 1 (inactive)
25 | NN=C(N)N | 1.2 (inactive) and 1 (inactive)
26 | NC(Cc1cc(O)c(O)cc1O)C(=O)O (stereo unspecified) | 0.9 (inactive)
27 | O=C(N[C@H]1CN2CCC1CC2)c1c[nH]c2ccsc2c1=O | 0.9 (inactive)
28 | C[N+]1(C)CCC(OC(=O)C(c2ccccc2)c2ccccc2)CC1 | 1.6 (active)
29 | N[C@@H]1C[C@H]1c1ccccc1 | 0.9 (inactive)
30 | O=[N+]([O-])c1cc(O)c(O)c([N+](=O)[O-])c1 | 1 (inactive)
31 | CC(Cc1ccc(OCC(=O)O)cc1)NCC(O)c1cccc(Cl)c1 (stereo unspecified) | 1 (inactive)
32 | O=[N+]([O-])/C=C/c1ccc2c(c1)OCO2 | 1.4 (active)
33 | CCOC(=O)c1ccc(-c2ccc(OC(=O)N(C)Cc3cccc(-c4ccncc4)c3)cc2)cc1 | 1.2 (inactive)
34 | CC(=O)NBr | 1 (inactive)
35 | C#C[C@]1(O)CC[C@H]2[C@@H]3CCC4=Cc5nc6nc7ccccc7n6cc5C[C@]4(C)[C@H]3CC[C@@]21C | 1.8 (active)
36 | CC(=O)[C@H]1CCC2C3CC[C@H]4C[C@H](O)CC[C@]4(C)C3CC[C@@]21C (stereo partly specified) | 0.9 (inactive)
